Data published in PubChem BioAssay (Tox21).
Records with an inconclusive call do not appear. The source made the active and inactive calls. Unless noted, the call rests on the fitted dose curve; in most records, active means well fitted curve in the direction sought with a large enough effect in the repeat runs; inconclusive means weak or mixed curves; inactive means no such curve, though single readings can be large; an effect the other way counts as inactive or inconclusive.

Columns and labels:
[1] = qHTS assay to identify small molecule agonists of the androgen receptor (AR) signaling pathway in the presence of an antagonist - cell viability counter screen (AID 1259379);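 further: MDA-kb2 human breast cancer cells carrying an MMTV luciferase reporter; series mostly up to about 92 µM; nearly all actives have a fitted effect of over 25% in size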
How it was run: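 In MDA-kb2 cells (human breast carcinoma, MMTV-luciferase), compounds at 15 concentrations plus 3.0uM nilutamide; 16 hr, 37C, 0% CO2; CellTiter-Fluor fluorescence read for viability.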

[2] = qHTS assay to identify small molecule agonists of the estrogen receptor beta (ER-beta) signaling pathway - cell viability counter screen (AID 1259380); further: nearly all actives have a fitted effect of over 30% in size
How it was run: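 Viability of ER-beta-UAS-bla HEK293T cells was determined by CellTiter-Glo luminescence following 16 hr treatment with test compounds at 37C.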

[3] = qHTS assay to identify small molecule antagonists of the estrogen receptor beta (ER-beta) signaling pathway - cell viability counter screen (AID 1259382);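 further: HEK293T cells carrying ER-beta-UAS-bla reporter stimulated with estradiol; series mostly up to about 92 µM; nearly all actives have a fitted effect of over 55% in size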
How it was run: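 Tox21 10K library tested in qHTS format on ER-beta-bla HEK293T cells stimulated with 1nM E2; 16 hr treatment at 37C. Same-well CellTiter-Glo luminescence served as the cell viability measure.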

[4] = qHTS assay to identify small molecule agonists or antagonists of the thyroid stimulating hormone receptor (TSHR) signaling pathway - wild type cell line counter screen (AID 1259384; calls by dose curve)
How it was run: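 Counter screen in untransfected Hek293: compounds (15-point titration, triplicate) plus phosphodiesterase inhibitor Ro20-1724 added after 18 h plating; 30 min RT. Intracellular cAMP via competitive d2/cryptate immunoassay, 1 h incubation.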

[5] = biological target: Thyrotropin receptor (Homo sapiens) (UniProt P16473); test: qHTS assay to identify small molecule antagonists of the thyroid stimulating hormone receptor (TSHR) signaling pathway (AID 1259385; calls by dose curve; further: nearly all actives have a fitted effect of over 20% in size)
Chain of Thyrotropin receptor (Homo sapiens) (P16473 whole entry, looked up): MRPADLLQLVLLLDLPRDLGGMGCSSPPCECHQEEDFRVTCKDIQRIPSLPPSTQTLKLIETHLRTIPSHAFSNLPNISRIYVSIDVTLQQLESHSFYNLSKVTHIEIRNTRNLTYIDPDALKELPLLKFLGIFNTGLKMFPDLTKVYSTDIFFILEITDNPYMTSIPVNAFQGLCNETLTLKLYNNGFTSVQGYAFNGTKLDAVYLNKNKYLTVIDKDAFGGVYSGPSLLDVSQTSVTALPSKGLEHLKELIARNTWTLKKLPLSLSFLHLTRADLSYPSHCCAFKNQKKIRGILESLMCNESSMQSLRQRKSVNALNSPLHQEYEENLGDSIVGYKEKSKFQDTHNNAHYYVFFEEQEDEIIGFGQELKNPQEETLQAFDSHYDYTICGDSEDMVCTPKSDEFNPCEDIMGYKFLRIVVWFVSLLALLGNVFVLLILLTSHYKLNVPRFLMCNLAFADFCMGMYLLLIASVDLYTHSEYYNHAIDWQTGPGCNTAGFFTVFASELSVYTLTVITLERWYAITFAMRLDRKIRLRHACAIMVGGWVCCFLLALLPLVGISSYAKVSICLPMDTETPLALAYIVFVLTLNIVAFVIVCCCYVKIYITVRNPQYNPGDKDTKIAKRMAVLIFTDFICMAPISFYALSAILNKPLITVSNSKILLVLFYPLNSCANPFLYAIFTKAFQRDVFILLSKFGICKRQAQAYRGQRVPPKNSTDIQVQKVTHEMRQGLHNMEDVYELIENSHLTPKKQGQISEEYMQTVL
How it was run: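 Antagonist mode: compound-treated TSHR-expressing HEK293 cells were stimulated with 1.5 ng/mL TSH (final) in presence of Ro20-1724 for 30 min at RT. HTRF cAMP detection after 1 h; each compound tested at 15 concentrations, triplicate.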

[6] = qHTS assay to identify small molecule agonists of the estrogen receptor alpha (ER-alpha) signaling pathway in the presence of an antagonist - cell viability counter screen (AID 1259386);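 further: series mostly up to about 92 µM; cells exposed to compounds for 22 h at 37 °C before the viability read; nearly all actives have a fitted effect of over 30% in size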
How it was run: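 Fluorescent CellTiter-Fluor viability signal from VM7Luc4E2 cells, with the reagent added during the final hour of a 22hr compound exposure at 37C in the presence of 10.0nM ICI-182,780.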

[7] = biological target: Progesterone receptor (Homo sapiens) (UniProt P06401); test: qHTS assay to identify small molecule agonists of the progesterone receptor (PR) signaling pathway (AID 1346784; calls by dose curve; further: nearly all actives have a fitted effect of over 30% in size)
Chain of Progesterone receptor (Homo sapiens) (P06401 whole entry, looked up): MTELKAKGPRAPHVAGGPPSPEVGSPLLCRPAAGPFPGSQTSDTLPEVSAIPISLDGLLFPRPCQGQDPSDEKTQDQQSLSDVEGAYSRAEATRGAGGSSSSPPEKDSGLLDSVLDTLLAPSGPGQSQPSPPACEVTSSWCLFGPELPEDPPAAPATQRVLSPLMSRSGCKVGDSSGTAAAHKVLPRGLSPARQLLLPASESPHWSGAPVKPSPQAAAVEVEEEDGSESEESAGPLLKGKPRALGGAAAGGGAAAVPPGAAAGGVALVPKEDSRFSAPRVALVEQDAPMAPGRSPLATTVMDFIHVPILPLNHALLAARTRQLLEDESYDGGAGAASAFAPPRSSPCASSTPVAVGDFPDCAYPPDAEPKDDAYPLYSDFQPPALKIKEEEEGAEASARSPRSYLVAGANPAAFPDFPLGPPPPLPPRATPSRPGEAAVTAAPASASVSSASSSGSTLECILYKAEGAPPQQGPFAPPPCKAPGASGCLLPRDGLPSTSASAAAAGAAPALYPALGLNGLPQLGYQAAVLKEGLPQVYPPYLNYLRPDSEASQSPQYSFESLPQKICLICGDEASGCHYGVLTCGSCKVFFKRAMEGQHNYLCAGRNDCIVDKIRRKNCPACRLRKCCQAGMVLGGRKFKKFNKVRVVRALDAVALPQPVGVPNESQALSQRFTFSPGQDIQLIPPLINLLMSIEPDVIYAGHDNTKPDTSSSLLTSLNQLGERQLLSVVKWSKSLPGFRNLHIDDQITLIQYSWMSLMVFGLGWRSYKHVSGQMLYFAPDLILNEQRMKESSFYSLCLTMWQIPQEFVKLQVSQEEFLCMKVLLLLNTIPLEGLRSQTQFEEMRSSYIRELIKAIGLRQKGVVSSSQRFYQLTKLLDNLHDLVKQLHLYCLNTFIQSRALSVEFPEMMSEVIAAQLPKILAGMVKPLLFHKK
How it was run: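 Fluorescence from LiveBLAzer B/G FRET substrate cleavage (2 hr, RT) reported PR activation in PR-UAS-bla HEK 293T cells treated 16 hr at 37C/5% CO2 with compounds; medium contained 2% charcoal-stripped FBS.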

[8] = biological target: Progesterone receptor (Homo sapiens) (UniProt P06401); test: qHTS assay to identify small molecule antagonists of the progesterone receptor (PR) signaling pathway (AID 1346795; active means well fitted inhibition curve with a large enough effect in the signal ratio in the repeat runs, not every such curve was filed as active; the % refers to the signal ratio)
How it was run: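 Fluorescence intensity measured 2 hr after adding beta-lactamase FRET substrate to PR-UAS-bla HEK293T cells that had been co-treated 16 hr with compound and 1 nM R5020 (final concentration) in 2% charcoal-stripped FBS.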

[9] = qHTS assay to identify small molecule antagonists of the progesterone receptor (PR) signaling pathway - cell viability counter screen (AID 1346798); further: series mostly up to about 92 µM; nearly all actives have a fitted effect of over 50% in size
How it was run: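 CellTiter-Glo luminescence; PR-UAS-bla HEK293T, 3,000 cells/well; compound + R5020, 16 hr, 37C/5% CO2; 30 min RT before read.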

[10] = qHTS assay to identify small molecule antagonists of the TGF-beta/Smad signaling pathway - cell viability counter screen (AID 1346824); further: nearly all actives have a fitted effect of over 50% in size
How it was run: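 Cytotoxicity counter-screen run in the same wells as the beta-lactamase Smad reporter read: CellTiter-Glo luminescence after 30 min at room temperature. HEK 293T SBE-bla cells had 5 hr compound exposure at 37 C with TGF-beta1 (0.25 ng/mL stock).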

[11] = qHTS assay to identify small molecule agonists of the TGF-beta/Smad signaling pathway - cell viability counter screen (AID 1346829); further: top concentration of the series differs between compounds; nearly all actives have a fitted effect of over 45% in size
How it was run: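 CellTiter-Glo luminescence readout; SBE-bla HEK 293T cells, overnight plating, compound 5 hr at 37 C/5% CO2, then bla substrate 2 hr RT, then CellTiter-Glo 30 min RT.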

[12] = qHTS assay to identify small molecule agonists of the TGF-beta/Smad signaling pathway (AID 1346859; active means well fitted activation curve with a large enough effect in the signal ratio in the repeat runs, not every such curve was filed as active; the % refers to the signal ratio; further: series mostly up to about 77 µM)
How it was run: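 After overnight seeding, SBE-bla HEK 293T cells are dosed with compounds in DMSO and kept 5 hr at 37 C, 5% CO2. LiveBLAzer-type FRET substrate is then applied for 2 hr at room temperature.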

[13] = Human pregnane X receptor (PXR) small molecule agonists, qHTS cell viability counter screen (AID 1346977); further: nearly all actives have a fitted effect of over 50% in size
How it was run: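 Viability counter screen: CellTiter-Fluor signal in PXR-Luc HepG2 cells, 24hr compound exposure, 37C, 5% CO2.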

[14] = qHTS assay to identify small molecule agonists of the progesterone receptor (PR) signaling pathway - cell viability counter screen (AID 1346799; calls by dose curve; further: nearly all actives have a fitted effect of over 45% in size)
How it was run: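 In parallel with the beta-lactamase readout, cytotoxicity toward PR-UAS-bla HEK293T cells was measured by CellTiter-Glo luminescence following 16 hr compound incubation in 2% charcoal-stripped FBS medium.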

[15] = biological target: Estrogen receptor (Homo sapiens) (UniProt P03372); test: qHTS assay to identify small molecule agonists of the estrogen receptor alpha (ER-alpha) signaling pathway in the presence of an antagonist (AID 1259383; calls by dose curve; further: top concentration of the series differs between compounds; nearly all actives have a fitted effect of over 15% in size)
Chain of Estrogen receptor (Homo sapiens) (P03372 whole entry, looked up): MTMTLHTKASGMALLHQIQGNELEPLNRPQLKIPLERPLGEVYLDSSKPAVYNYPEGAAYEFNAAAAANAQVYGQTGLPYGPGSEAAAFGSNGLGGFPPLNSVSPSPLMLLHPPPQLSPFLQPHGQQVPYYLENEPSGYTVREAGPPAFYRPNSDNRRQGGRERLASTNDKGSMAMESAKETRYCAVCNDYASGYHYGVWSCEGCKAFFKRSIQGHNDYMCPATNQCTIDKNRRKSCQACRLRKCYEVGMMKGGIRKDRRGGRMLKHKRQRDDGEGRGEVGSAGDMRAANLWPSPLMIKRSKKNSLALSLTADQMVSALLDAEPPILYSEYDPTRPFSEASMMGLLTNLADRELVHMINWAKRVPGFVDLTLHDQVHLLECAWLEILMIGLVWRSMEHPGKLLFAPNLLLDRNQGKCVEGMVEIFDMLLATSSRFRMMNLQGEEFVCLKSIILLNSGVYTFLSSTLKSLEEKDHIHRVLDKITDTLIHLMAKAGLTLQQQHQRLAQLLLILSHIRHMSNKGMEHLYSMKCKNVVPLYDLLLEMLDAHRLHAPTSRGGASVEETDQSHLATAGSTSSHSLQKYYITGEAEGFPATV
How it was run: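 In VM7Luc4E2 cells, 4,000 per well, compounds at 15 concentrations were co-incubated 22hr at 37C with 10.0nM final ICI-182,780. Luminescence from the stably transfected 4×ERE-luciferase reporter was recorded 30min after ONE-Glo addition.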

[16] = biological target: Thyrotropin-releasing hormone receptor (Homo sapiens) (UniProt P34981); test: qHTS assay to identify small molecule antagonists of the thyrotropin-releasing hormone receptor (TRHR) signaling pathway (AID 1346877; active means well fitted inhibition curve with a large enough effect in the repeat runs, not every such curve was filed as active; further: series mostly up to about 51 µM)
Chain of Thyrotropin-releasing hormone receptor (Homo sapiens) (P34981 whole entry, looked up): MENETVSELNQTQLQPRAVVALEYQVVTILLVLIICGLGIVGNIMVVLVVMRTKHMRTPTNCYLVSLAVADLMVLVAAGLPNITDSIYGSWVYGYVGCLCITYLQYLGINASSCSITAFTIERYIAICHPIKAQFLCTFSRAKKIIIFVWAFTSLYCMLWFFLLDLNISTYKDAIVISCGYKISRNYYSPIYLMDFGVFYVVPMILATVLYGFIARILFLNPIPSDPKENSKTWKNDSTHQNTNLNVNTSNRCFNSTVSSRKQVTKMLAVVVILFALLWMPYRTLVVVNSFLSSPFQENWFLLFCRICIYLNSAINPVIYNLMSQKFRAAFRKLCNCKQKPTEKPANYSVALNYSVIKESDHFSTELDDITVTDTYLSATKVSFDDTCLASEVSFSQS
How it was run: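 In this cell-based calcium flux format, HEK293 cells expressing TRHR received test compound for 5 min before the agonist TRH (1 nM final). Dye loading lasted 2 h at 37 °C.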

[17] = biological target: Thyrotropin-releasing hormone receptor (Homo sapiens) (UniProt P34981); test: qHTS assay to identify small molecule agonists of the thyrotropin-releasing hormone receptor (TRHR) signaling pathway (AID 1346891; calls by dose curve; further: series mostly up to about 58 µM)
How it was run: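 Compounds were tested as agonists at 15 concentrations, in triplicate, on TRHR-Hek293 cells; calcium-sensitive dye fluorescence was recorded for 3 min following addition.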
On the % scale 0 is the no-effect control and ±100 the full control effect.

[Ca+2]
inactive: Potency [1] | Potency [2] | outcome [3] | outcome [4] | outcome [5] | Potency [6] | Potency [7] | Potency [8] | Potency [9] | outcome [10] | outcome [11] | outcome [12] | Potency [13]

CC(C)[C@H]1CC[C@@H](C)CC1=O
inactive: Potency [1] | Potency [2] | outcome [3] | outcome [4] | outcome [5] | Potency [6] | Potency [7] | Potency [8] | Potency [9] | Potency [14] | outcome [12] | Potency [13]

NC(CCC(=O)O)C(=O)O (centres undefined)
inactive: Potency [1] | Potency [2] | outcome [3] | outcome [15] | outcome [4] | outcome [5] | Potency [6] | Potency [7] | Potency [8] | Potency [9] | Potency [14] | outcome [10] | outcome [11] | outcome [12] | outcome [16] | Potency [17] | Potency [13]

CC(C)(C)C(=O)Oc1ccc(S(=O)(=O)Nc2ccccc2C(=O)NCC(=O)O)cc1
inactive: Potency [1] | Potency [2] | outcome [3] | outcome [15] | outcome [5] | Potency [6] | Potency [7] | Potency [8] | Potency [9] | Potency [14] | outcome [10] | outcome [11] | outcome [12] | outcome [16] | Potency [17] | Potency [13]

CC(CO)(CO)[N+](=O)[O-]
inactive: Potency [1] | Potency [2] | outcome [3] | outcome [15] | outcome [4] | outcome [5] | Potency [6] | Potency [7] | Potency [8] | Potency [14] | outcome [10] | outcome [11] | outcome [12] | outcome [16] | Potency [17] | Potency [13]

CC(=O)C1CCCCC1=O (centres undefined)
inactive: Potency [1] | Potency [2] | outcome [3] | outcome [15] | outcome [4] | outcome [5] | Potency [7] | Potency [9] | outcome [10] | outcome [11] | outcome [12] | outcome [16] | Potency [17] | Potency [13]

COc1ccc2cc1Oc1cc3c(cc1OC)CC[N+](C)(C)[C@H]3Cc1ccc(cc1)Oc1c(OC)c(OC)cc3c1[C@@H](C2)[N+](C)(C)CC3
inactive: Potency [1] | Potency [2] | outcome [3] | outcome [4] | outcome [5] | Potency [6] | Potency [7] | Potency [8] | Potency [9] | Potency [14] | outcome [10] | outcome [11] | outcome [12] | outcome [16] | Potency [17] | Potency [13]

CC[N+](CC)(CC(=O)Nc1c(C)cccc1C)Cc1ccccc1 (tested in a mixture with another compound)
inactive: Potency [1] | Potency [2] | outcome [3] | outcome [4] | outcome [5] | Potency [6] | Potency [7] | Potency [8] | Potency [9] | Potency [14] | outcome [10] | outcome [11] | outcome [12] | Potency [13]

CC1=NS(=O)(=O)c2cc(Cl)ccc2N1
inactive: Potency [1] | Potency [2] | outcome [3] | outcome [15] | outcome [5] | Potency [6] | Potency [7] | Potency [8] | Potency [9] | Potency [14] | outcome [10] | outcome [11] | outcome [12] | Potency [13]

CO[Si](C)(OC)c1ccccc1
inactive: Potency [1] | Potency [2] | outcome [3] | outcome [15] | outcome [5] | Potency [6] | Potency [7] | Potency [8] | Potency [9] | Potency [14] | outcome [10] | outcome [11] | outcome [12] | outcome [16] | Potency [17] | Potency [13]

CCN(CC#N)c1cccc(C)c1
inactive: Potency [1] | Potency [2] | outcome [3] | outcome [15] | Potency [6] | Potency [7] | Potency [8] | Potency [9] | Potency [14] | outcome [10] | outcome [11] | outcome [12] | Potency [13]

CN1[C@@H]2CC[C@H]1CC(OC(=O)C(O)c1ccccc1)C2 (some centres undefined)
inactive: Potency [1] | Potency [2] | outcome [3] | outcome [15] | outcome [4] | outcome [5] | Potency [6] | Potency [7] | Potency [8] | Potency [14] | outcome [10] | outcome [12] | outcome [16] | Potency [17] | Potency [13]

CC(C)COC(=O)c1ccc(N)cc1
inactive: Potency [1] | Potency [2] | outcome [3] | outcome [4] | outcome [5] | Potency [6] | Potency [7] | Potency [9] | Potency [14] | outcome [10] | outcome [11] | outcome [12] | outcome [16] | Potency [17] | Potency [13]

CCCCOC(=O)CCC(C)=O
inactive: Potency [1] | Potency [2] | outcome [3] | outcome [15] | outcome [4] | outcome [5] | Potency [7] | Potency [8] | Potency [9] | Potency [14] | outcome [10] | outcome [11] | outcome [12] | outcome [16] | Potency [17] | Potency [13]

Cc1cc(C)c(N=Nc2c(O)c(S(=O)(=O)O)cc3cc(S(=O)(=O)O)ccc23)cc1C
inactive: activity change, negative = cytotoxicity [1] -11.3% [at 8.39 µM] | activity change, negative = cytotoxicity [2] -5.12% [at 8.39 µM] | activity change, negative = cytotoxicity [3] 8.89% [at 8.39 µM] | activation [15] -2.23% [at 8.39 µM] | cAMP activity change [4] 2.77% [at 8.39 µM] | activity change, negative = inhibition [5] -1.06% [at 8.39 µM] | activity change, negative = inhibition [8] 2.15% [at 8.39 µM] | activity change, negative = cytotoxicity [14] 0% [at 8.39 µM] | viability change, negative = cytotoxic [10] -0.1% [at 6.97 µM] | activity change, negative = cytotoxicity [11] -4.86% [at 6.97 µM] | activation [12] 0.0984% [at 6.97 µM] | activity change, negative = cytotoxicity [13] -25% [at 8.39 µM]

COc1cc(C(=O)NCc2ccc(OCCN(C)C)cc2)cc(OC)c1OC
inactive: Potency [1] | Potency [2] | outcome [3] | outcome [15] | outcome [4] | outcome [5] | Potency [6] | Potency [7] | Potency [8] | Potency [9] | Potency [14] | outcome [10] | outcome [11] | outcome [12] | outcome [16] | Potency [17] | Potency [13]

CC(C)(C)C(=O)c1ccccc1
inactive: Potency [1] | Potency [2] | outcome [3] | outcome [4] | outcome [5] | Potency [6] | Potency [7] | Potency [8] | Potency [14] | outcome [10] | outcome [11] | outcome [12] | Potency [13]
